The text below walks through data of ChEMBL document CHEMBL3988442, “University of Dundee, Small-Polar-MMV Screening Library” (2021).

Where “and” joins values, the source holds several entries; their conditions need not be identical. Identical values can stand only once. Hit rate of the full screen: of about 38,000 compounds, about 1,200 (3.2%) showed an effect of 50% or more. The median lay at about -58%. The list comes from a sample in which strong results are over-represented; it also holds similar structures and randomly drawn compounds.

The assay concerns Plasmodium falciparum. As to the kind of experiment: Calibr Malaria Delayed Death Assay SOP. Particulars: concentration 4.99e-06 (unit not given; other assays of the set use mol/L). Also noted: scale not given: in the data most compounds retested in dose-response had high values. The format is functional, organism-based.

On to `CCS(=O)(=O)N1CCN(CCn2cccn2)c2nc(C)ccc2C1.O=C(O)C(F)(F)F`, for which the “Percent Effect” value is recorded as -65.79%.
Consider `Cc1ncnc2c1CCN(CC(=O)N(C)C)CC2.O=C(O)C(F)(F)F`, for which the “Percent Effect” value was -30.27%.
Still for that read-out and setting: the value for `Cc1nc2c(c(NCC(O)c3ccccc3Cl)n1)CCNCC2` (stereo not given) was 26.14%.
Same read-out and setting: in the case of `COCCCNC(=O)N1CCC(CNC(=O)c2cnn(C)c2)CC1` it was -42.86%; in that of `CN(Cc1nnc(C2CC2)n1C)S(=O)(=O)Cc1ccccc1F`, -39.05%.
With `CS(=O)(=O)CCCNC1(c2ccc(Br)cc2)CCC1`, the “Percent Effect” value came out at 77.64%.
On to `Cc1nn(CCCNC(=O)C2CCN(S(C)(=O)=O)CC2)cc1Cl`, for which the “Percent Effect” value is reported as -83.52%.
The same measure, in the same setting: in the case of `CCC[C@H]1CN(c2nc(CO)cs2)C[C@@H]1NC(=O)C1(COC)CC1` it was 71.28%; in that of `CN1CCC2(CC1)C(=O)N(C)c1ccc(F)cc12.Cl`, -104.9%.
Same read-out and setting: in the case of `O=C(C1CCOC1)N1CCC2(CCN(Cc3nccs3)C2)CC1` (stereo not given) it was -29.96%; in that of `Cc1ccc(NC(C(N)=O)c2ccc(F)cc2)cc1` (stereo not given), -42.35%; in that of `Cc1cccc(CNC2CCCc3c2cnn3Cc2ccccc2)c1.Cl` (stereo not given), 64.5%.
On to `Cc1ccc(-c2cn[nH]c2C2CCCN(c3cc(N)ncn3)C2)cc1` (stereo not given), for which the “Percent Effect” value was -38.82%.
Regarding `CC(C)n1c2ccccc2c2c1cc(C(=O)O)n2C(=O)N(C)C`, the “Percent Effect” value is -103.4%.
On the same count and under the same terms, in the case of `O=C(CCCNCc1ccc(Cl)c2cccnc12)NC1CC1` it was 8.752%.
`CC(C)(C)OC(=O)N1CCN(S(C)(=O)=O)C2(CCCCC2)C1`: the “Percent Effect” value is on record as -78.85%.
As for `O=c1c(CN2CCSCC2)coc(O)c1CN1CCCC1`, the “Percent Effect” value was -11.49%.
Take `CN(C)[C@@H]1CCN(c2ncccn2)[C@H]1Cc1ccncc1.O=C(O)C(F)(F)F.O=C(O)C(F)(F)F`: the “Percent Effect” value was -10.95%.
As to `OC1(CN2CCc3nnc(Cc4cccnc4)n3CC2)CCCNC1` (stereo not given), the “Percent Effect” value was -87.58%.
In the case of `Cc1sc2nc(C(F)(F)F)nc(N3CCN(S(C)(=O)=O)CC3)c2c1C`, the “Percent Effect” value amounted to -77.64%.
Same read-out and setting: in the case of `Cc1cc(N2CCC(NC(=O)CCc3ccco3)CC2)nc(C)n1` it was -35.38%.
Same read-out and setting: the value for `Cc1noc(C)c1CN1C[C@@H]2COC[C@]2(COc2ccc(C#N)cn2)C1` was -26.6%; that for `Cn1cc(CNC2CCCOc3c(Cl)cccc32)cn1` (stereo not given) was 17.16%; that for `Fc1cccnc1N1CCCC(c2nccs2)C1` (stereo not given) was -23.64%.
As to `COc1ccc(CN2C[C@@H]3OCCN(C)[C@@H]3C2)cc1.O=C(O)C(F)(F)F`, the “Percent Effect” value was -49.2%.
On the same count and under the same terms, in the case of `Cc1ccc(NC(=O)CN2CCOCC2)c(F)c1` it was -28.6%; in that of `COCCOc1ccccc1CNCC1COC2(CCCC2)O1` (stereo not given), 73.59%.
Regarding `CCS(=O)(=O)N1CCc2ccc(NC(=O)NC(C)(C)C)cc21`, the “Percent Effect” value was -106.6%.
Still for that read-out and setting: the value for `COc1ccccc1C1(C(=O)NCCN2CCOCC2)CCOCC1` was -173.3%; that for `O=C(c1cccc(CO)n1)N1CCCC1c1nc2cc(F)ccc2[nH]1` (stereo not given) was -67.52%; that for `COc1cccc(CN(C)Cc2cc(C#N)ccc2F)c1OC` was -37.67%.
Same read-out and setting: in the case of `O=C(Cn1cnnn1)NC(c1ccccc1)c1ccc2c(c1)CCCO2` (stereo not given) it was -75.22%.
The same measure, in the same setting: in the case of `COC1COC2(CCN(Cc3cccc(C#N)c3)CC2)C1.O=C(O)C(F)(F)F` (stereo not given) it was -4.356%; in that of `Cn1cc(C(=O)N2CCCC(CN3CCCC3=O)C2)cn1` (stereo not given), -14.99%; in that of `O=C(O)C(F)(F)F.c1ccc(NC[C@@H]2CCC[C@@H]3CN(Cc4nccs4)C[C@@H]32)nc1`, 55.03%.
As to `CN1CCc2cc(C(CNS(=O)(=O)c3cccs3)N3CCCC3)ccc21` (stereo not given), the “Percent Effect” value is 13.73%.
Regarding `Cc1nc(CCCC(=O)Nc2cccc(N3CCNC3=O)c2)cs1`, the “Percent Effect” value is -207.5%.
As to `CCCn1ccnc1CN1CCc2[nH]cnc2C1Cc1ccccc1` (stereo not given), the “Percent Effect” value came out at 64.79%.
Still for that read-out and setting: in the case of `CCCc1nc(N2CCSCC2)c2c(n1)c(C)nn2CC` it was -63.17%; in that of `Cc1ccc(CN2Cc3nnn(C)c3C(COCC(=O)N(C)C)C2)s1.O=C(O)C(F)(F)F` (stereo not given), -90.04%.
The same measure, in the same setting: in the case of `O=C(C1CCOCC1)N1C[C@H](OCc2cccnc2)[C@H]2COC[C@H]21` it was -121.2%.
Turning to `O=C1NCCCCC1NCc1csc(-c2ccsc2)n1` (stereo not given), the “Percent Effect” value was determined as -129.5%.
Regarding `COc1ccc(CN2CC(=O)N(c3ccc(C)cc3)CC2C)cc1O` (stereo not given), the “Percent Effect” value is -98.66%.
The same measure, in the same setting: in the case of `CCC[C@@H]1CN(C(=O)c2ccccc2-c2ccccc2)C[C@H]1N(C)C` it was 18.3%.
Same read-out and setting: in the case of `C=C/C=c1\c(=C/C)oc2c(NCc3ccccc3)ncnc12` it was -45.75%; in that of `Cc1csc2ncnc(N3CCCC(Cn4cc(C(C)(C)O)nn4)C3)c12` (stereo not given), -82.82%; in that of `Cn1c2c(c(=O)n1C)CN(C(=O)c1cccc(F)c1)CCC2`, -64.91%.
In the case of `CC(=O)N(C)c1nc(CN2CCCC2Cn2cncn2)cs1` (stereo not given), the “Percent Effect” value is on record as -120.1%.
Still for that read-out and setting: in the case of `CC1(C)CC(=O)c2cnc3nc(N4CCCCC4)nc(O)c3c2C1` it was -100.7%; in that of `O=C(NCc1cc[nH]n1)N1CCN(c2ncccn2)CC1`, -98.04%.
Still for that read-out and setting: in the case of `Cc1ccc(C(CNCc2nccn2C)N2CCOCC2)s1` (stereo not given) it was -32.15%; in that of `COCCN1CCCCC12CC(=O)N(c1cccc(C#N)c1)C2.O=C(O)C(F)(F)F` (stereo not given), -143.4%; in that of `Cn1cnnc1CNC(=O)C1CCCN(Cc2cccc(F)c2)C1` (stereo not given), -147.7%.
As for `O=S1(=O)N=C(CSCc2ccccc2)Nc2ccccc21`, the “Percent Effect” value was -68.12%.
For `CCC(=O)NCC(=O)NCC(C)(C)c1cccc(Br)c1`, the “Percent Effect” value was found to be 86.82%.
On the same count and under the same terms, in the case of `Cc1nc(C)n(CC2CCCN(Cc3ncc(C(C)(C)C)o3)C2)n1` (stereo not given) it was -87.32%.
Still for that read-out and setting: the value for `Cc1cc(C(=O)NCc2cccnc2N2CCCC(O)C2)c(C)o1` (stereo not given) was -87.63%; that for `CN(C)Cc1ccccc1CN(C)c1ncnc2[nH]ccc12` was 27.74%; that for `CC1c2ncc(COc3cccnc3)n2CCN1C(=O)C1=CCCCC1.O=C(O)C(F)(F)F` (stereo not given) was -13.51%.
With `CNC(=O)[C@H]1C[C@@H]2CN(C(=O)NCCc3ccccc3)C[C@H]1O2`, the “Percent Effect” value was -57.69%.
On the same count and under the same terms, the value for `C=C(C)COc1ccccc1CNCCc1c[nH]cn1` was 4.371%.
Same read-out and setting: in the case of `Cc1c(-c2cc(C(F)(F)F)nc(N3CCC(N)CC3)n2)cnn1C` it was 19.65%; in that of `c1ccc(CO[C@H]2CO[C@@]3(CCCN(Cc4ccncc4)C3)C2)nc1`, -35.86%; in that of `COc1ccc(CCC(=O)NCCN2CCC(c3cccs3)CC2)cc1`, 74.85%.
Take `Cc1cc(CN(C)c2nc(-c3ccco3)nc3c2CCN(C)CC3)on1`: the “Percent Effect” value is listed as -7.108%.
On the same count and under the same terms, the value for `CNCCCNC1CCN(c2ccc(-n3ccnc3)cc2)CC1` was 32.68%; that for `c1cnn(CC2CCN(c3nc(C4CC4)nc4c3CCNCC4)CC2)c1` was 90.7%; that for `COCC(C)NC(=O)CN1CCC(CO)CC1` (stereo not given) was -50.48%.
As to `CS(=O)(=O)NCC1CCCN(Cc2ccc(F)c3cccnc23)C1` (stereo not given), the “Percent Effect” value is listed as 9.25%.
For the compound `COc1ccc(CN(C)CC(=O)c2ccc3[nH]c(=O)[nH]c3c2)cc1F`, the “Percent Effect” value is on record as -24.42%.
The same measure, in the same setting: the value for `Clc1cc(CN2CCCC(Cn3cncn3)C2)c2ncccc2c1` (stereo not given) was 36.9%; that for `OC(CN1CCOCC1)c1cc(Cl)ccc1Cl` (stereo not given) was -41.91%; that for `O=C(c1ccc2[nH]c(=O)[nH]c2c1)N1CCC(Nc2cccnn2)CC1` was -46.87%.
Consider `Cc1nn(C)c(Cl)c1C1CCCN1C(=O)c1cccn1C` (stereo not given), for which the “Percent Effect” value is on record as -34.06%.
On the same count and under the same terms, in the case of `CN1CCN(Cc2cccc(C#N)c2)Cc2cccnc21.O=C(O)C(F)(F)F.O=C(O)C(F)(F)F` it was -79.43%; in that of `CC[C@H]1CN2CC[C@H]1C[C@@H]2CNCc1ccc(OC(F)(F)F)cc1`, 85.66%.
Take `CC(C)[C@H]1CN(C2Cc3ccccc3C2)C[C@@H]1NS(C)(=O)=O`: the “Percent Effect” value is recorded as 31.34%.
Turning to `COCCC1CCCCN1C(=O)c1coc(COc2ccccc2F)n1` (stereo not given), the “Percent Effect” value (4.99 µM) is -24.51% and -14.95%.
With `COCCN1CCC(CNCc2c[nH]nc2C(C)(C)C)CC1`, the “Percent Effect” value is recorded as -136.4%.
Consider `COc1ccc(F)c(CN2CCCC(O)(CNCc3ncc[nH]3)C2=O)c1` (stereo not given), for which the “Percent Effect” value was -101.4%.
As for `CN(CCc1ccncc1)Cc1nccn1Cc1ccccc1`, the “Percent Effect” value was 39.55%.
Still for that read-out and setting: in the case of `CCCNC(=O)c1cccc(CNCc2csc(C(C)(C)C)n2)c1` it was 23.22%; in that of `CC(=O)N1CCCC1c1cccc(Cc2ccccc2Cl)n1` (stereo not given), -62.89%; in that of `C1CCC(CO[C@@H]2CC[C@H]3[C@H]2OCCN3CC2CCOCC2)C1.O=C(O)C(F)(F)F`, -55.18%.
For the compound `CC1CN(c2ncccc2C(=O)Nc2cccc3c2CCCC3)CCN1` (stereo not given), the “Percent Effect” value was 10.16%.
Consider `CN1[C@H](Cn2cccn2)C[C@@H]2CN(Cc3cccs3)CC[C@@H]21.O=C(O)C(F)(F)F.O=C(O)C(F)(F)F.O=C(O)C(F)(F)F`, for which the “Percent Effect” value was determined as 75.74%.
On to `Cc1cc(C)cc(NC(=O)c2cnc(N3CCN(C)CC3)nc2C)c1`, for which the “Percent Effect” value was -105.5%.
Still for that read-out and setting: the value for `CC(NCc1ccncc1)c1cc2c(cc1Br)OCCO2` (stereo not given) was 7.247%.
Still for that read-out and setting: the value for `O=C(O)C(F)(F)F.c1cncc(CN2C[C@H]3CCC[C@@H](CNc4cnccn4)[C@H]3C2)c1` was -3.57%; that for `Cc1ccoc1C(=O)N1Cc2c(CN3CCCCC3)nn(C)c2C1.O=CO` was -35.59%.
On the same count and under the same terms, in the case of `CN1CCCCCC1C(=O)N1CCCN(c2ccccc2)CC1` (stereo not given) it was 60.61%; in that of `Cn1ncc(C(=O)O)c1C(=O)Nc1nc2ccccc2s1`, -36.51%.
Turning to `CSCCCN1C[C@H](NC(=O)c2cc(C3CC3)on2)[C@@H](C2CC2)C1`, the “Percent Effect” value turned out to be 21.88%.
Still for that read-out and setting: in the case of `COc1ccccc1C(O)Cn1cc(C(=O)NCc2ccco2)nn1` (stereo not given) it was -49.33%; in that of `Cc1c(Cl)cccc1S(=O)(=O)N1CCC2(CC1)OCCS2`, -126%.
Still for that read-out and setting: the value for `COc1ccc2[nH]cc(-c3ccnc(NC4CCCC4)n3)c2c1` was 56.79%.
`Cn1cc(CC(=O)N2CCC(Nc3cccnn3)CC2)c2ccccc21`: the “Percent Effect” value was -27.56%.
For the compound `CCc1nnc2n1CCN(C(=O)C1CCC(n3cccc3)CC1)C2` (stereo not given), the “Percent Effect” value is on record as -12.54%.
The same measure, in the same setting: the value for `COc1ccc(OCC2CCCN(Cc3ccncc3)C2)cc1` (stereo not given) was 2.701%; that for `O=C(O)C(F)(F)F.O=C(O)C(F)(F)F.c1cnc(N2CCO[C@H]3CN(Cc4ccsc4)C[C@H]32)nc1` was 32.67%.
